Screening data as filed in PubChem BioAssay.
A selection follows.
aSyn UTR act: Activators working through SNCA 5'UTR binding (MLPCN) | AID 1814 | alpha-synuclein 5'UTR reporter, activators screen | hit rate 7.1% among 300,000 | activity score, % (tested at 7.5 µM), hits read low; in the data active = activity score below about -60%
The depositor's hits bear a star.

SMILES | aSyn UTR act
O=[N+]([O-])c1nn(-c2ccc3c(c2)OCCO3)n(O)c1=NCc1ccc(F)cc1 | -124*
CCCN1CCN(c2ncnc3c2nnn3Cc2ccccc2)CC1 | -69*
Cc1ccccc1-c1noc(-c2ccc(O)cc2)n1 | -226*
O=c1c2ccccc2sc2ccc(C#CC3(O)CCCCC3)cc12 | 104
CC(C)(C)c1cc(NCCCn2ccnc2)n2ncc(-c3ccc(Cl)cc3)c2n1 | -109*
Cc1cc(C)n2nc(C(=O)Nc3ccc4c(c3)CCC4)nc2n1 | -101*
CCOC(=O)COc1ccccc1C1Nc2ccccc2C(=O)N1c1cccc(Cl)c1 (stereo unspecified) | -107*
COc1cccc(-c2noc(-c3cccnc3)n2)c1 | -152*
COc1ccc(-n2c(-c3ccc(Br)cc3)c[n+]3c2CCc2ccccc2-3)cc1 | -91*
CC1(C)CC(=O)c2sc(NC(=O)c3ccccc3)nc2C1 | -78*
CCCCSc1nnc(-c2ccc(C)cc2)n1C | -109*
CCC(=O)NC(c1ccccc1)c1nc2ccccc2[nH]1 (stereo unspecified) | -79*
CC(=O)Oc1ccc(C(=O)Nc2ccc(C3(C#N)CCCC3)cc2)cc1 | -142*
Fc1cc(Cl)c(OCc2noc(-c3ccsc3)n2)c(Cl)c1 | -81*
N#Cc1c(NC(=O)c2ccc([N+](=O)[O-])o2)sc2c1CCC2 | -107*
O=C(c1ccc2oc(CCCc3ccccc3)nc2c1)N1CCCCC1CO (stereo unspecified) | -87*
CN(C)c1ccc(NC(=S)NC(=O)/C=C/c2ccc(Cl)cc2)cc1 | -219*
Cc1nc2ccc(NC(=O)c3ccc(Cl)s3)cc2s1 | -238*
COc1ccc(C(=O)COC(=O)c2cc(=O)[nH]c3ccccc23)c(OC)c1 | -131*
COc1cccc(NC(=S)Nc2cccc3ccccc23)c1 | -70*
O=c1c2ccccc2sn1-c1ccccc1 | -115*
O=C(/C=C/c1cccs1)NC(=S)NNC(=O)c1ccccc1O | 103
CCc1ccc(C(=O)c2cncc(Br)c2)cc1 | -63*
O=C(c1ccc([N+](=O)[O-])o1)N1CCN(c2nc3ccc(F)cc3s2)CC1 | -108*
CCc1nnc(NC(=O)c2cccc(C(=O)Nc3nnc(CC)s3)n2)s1 | 66
SMILES | aSyn UTR act
Cc1ccccc1-c1nnc(-c2ccc(Cl)cc2)o1 | -234*
COc1ccc(-c2nc3cc(NC(=O)Cc4ccc(OC)c(OC)c4)ccc3o2)cc1 | -69*
COc1ccc(C2NN=C(c3ccc(C)cc3)S2)cc1OC (stereo unspecified) | -144*
Cc1ccc(-c2nc(N/N=C/c3cccc([N+](=O)[O-])c3)c3ccccc3n2)cc1 | -153*
C#CCOCCOCCOCCNc1nc(N2CCN(C(=O)CCCCCCCCCCNC(=O)[C@H](CCCCN)n3cc(CCCC(=O)O)nn3)CC2)nc(N2CCN(C(=O)CCCCCCCCCCNC(=O)[C@H](CCCCN)n3cc(CCCC(=O)O)nn3)CC2)n1 | -112*
CC1CC1C(=O)OCC(=O)Nc1ccc(N=Nc2ccccc2)cc1 (stereo unspecified) | -107*
CCCc1cc(=O)n2[nH]c(-c3cccc(Br)c3)cc2n1 | -181*
CCOC(=O)c1sc2nc(CSc3ccccc3)nc(N3CCCN(C)CC3)c2c1C | 78
ClC(=C\c1ccccc1)/C=N/N1CCN(c2ccccn2)CC1 | -222*
Cc1ccccc1-c1nnc(-c2ccccc2C)o1 | -145*
CCCCN1C(=O)CC(Nc2ccc(CC)cc2)C1=O (stereo unspecified) | -125*
CCc1ccc(/C=C2\SC(=S)N(CCCC(=O)Nc3ccccn3)C2=O)cc1 | 73
Oc1ccc(-c2nc3ccc4ccccc4c3c3c2CCC3)cc1O | -151*
CC(=O)c1cc(C#N)c(SCc2ccccn2)nc1C | -114*
CCN(CC)C(=S)SCC(=O)c1ccc(F)cc1 | -133*
Oc1ccc(/C=N/Nc2ccc(Cl)nn2)cc1O | -134*
N/C(=N\OC(=O)c1ccco1)c1ccc(Cl)cc1 | -210*
Cc1ccsc1/C=N/Nc1ccc(C(=O)O)cc1 | 64
Cn1cc(C(=O)c2ccc(Cl)cc2Cl)cc1C(=O)N/N=C(\N)COc1ccc(Cl)cc1Cl | 65
Cc1nc(NC(=O)CCc2ccccc2)ccc1Br | -145*
Fc1ccc(/C=N/Nc2ccccn2)cc1 | -120*
Cc1scc(C(=O)N/N=C/c2ccco2)c1C | -86*
O=C(Nc1cc(=O)[nH]c(=O)[nH]1)c1cc(Cl)ccc1Cl | -65*
O=C(Nc1nc(-c2ccc(Cl)s2)cs1)c1ccco1 | -203*
C/C(NC(=O)c1ccccc1)=C1/C(=O)CC2C1C2(C)C (stereo unspecified) | -99*
SMILES | aSyn UTR act
CCn1c(=NC(=O)c2ccco2)sc2cccc(F)c21 | -126*
O=C(NC1CCCCCC1)C(=S)NC1CCCCC1 | -98*
O=C(NNC(=S)Nc1ccc(Br)cc1)c1ccccc1 | -107*
COc1cccc(C(=O)/C=C/Nc2cccc(O)c2)c1 | -87*
CCCN(CCC)CCCNC(=O)c1cc2c(=O)n(CC)c3ccccc3c2s1 | -300*
CCN1CCN(Cc2ccc(NC(=O)c3cc(NC(=O)c4cc(-c5ccc(OC)cc5)n[nH]4)cc(OC)c3)cc2C(F)(F)F)CC1 | 106
O=[N+]([O-])c1ccc(N2CCc3ccccc3C2)cc1 | -117*
Cc1ccccc1OCC(=O)O/N=C(\N)c1ccncc1 | -103*
CCCn1nnnc1SCC(=O)c1ccc2c(c1)OCCO2 | -83*
Fc1ccc2nc(Nc3ccccc3)sc2c1 | -172*
CC(=O)C1=C(C)OC(N)=C(C#N)C1c1cc([N+](=O)[O-])ccc1Cl (stereo unspecified) | -69*
O=C(NCc1ccccn1)Nc1ccc(Cl)cc1Cl | -97*
Nc1nc(CSC(=S)N2CCOCC2)nc(Nc2ccc(F)cc2)n1 | -70*
Cc1ccccc1N=C1NN=C(c2ccccc2F)CS1 | -171*
CCC1SC(=NC(=O)c2ccc(Cl)c(Cl)c2)NC1=O (stereo unspecified) | -76*
CN1CCN(c2ccc(-c3ccnn3C(=O)Nc3cccc(C(F)(F)F)c3)cc2)CC1 | -114*
CCc1ccc(NC2=NCC(c3ccccc3)S2)cc1 (stereo unspecified) | -140*
CC1CCN(C(=O)c2ccc3c(Cl)c4c(nc3c2)CCCC4)CC1 | -71*
O=[N+]([O-])c1ccccc1OCCCOc1cccc2cccnc12 | -96*
O=c1c(-c2ccc(O)cc2)coc2cc(OC3OC(CO)C(O)C(O)C3O)cc(O)c12 (stereo unspecified) | -83*
Cc1csc(NC(=O)CCCc2cccs2)n1 | -77*
O=C(NCc1ccc(Cl)cc1Cl)Nc1ccccc1 | -91*
Clc1nc2ccccc2cc1-c1nnn(-c2ccccc2Br)n1 | -128*
CCc1ccc(NC(=O)CSc2ccccn2)cc1 | -74*
CC(C)Oc1cccc(C(=O)C2CCCN(C(=O)CCc3cnn(C)c3)C2)c1 (stereo unspecified) | -77*
SMILES | aSyn UTR act
Cc1cccc(NCCC(=O)c2ccc(Br)cc2)c1 | -94*
CN(C)c1ccc(P(=O)(Nc2ccccc2)N2CCOCC2)c(NC(=O)c2cccs2)c1 (stereo unspecified) | -100*
O=C(Nc1ccc2c(c1)OCO2)c1ccc(CN2CCOCC2)cc1 | -104*
COc1ccc(C2C(=O)c3ccccc3C2=O)cc1 | -83*
CC(C)COCc1ccc(O)c2ncccc12 | 96
COc1ccc2oc(-c3ccco3)cc(=O)c2c1 | -129*
O=C(/C=C/c1ccccc1)Nc1cccc(C(=O)O)c1 | 95
CC(/C=N/NC(=O)c1cccs1)=C\c1ccco1 | -176*
CCOc1cccc(-c2nc3cc(C)ccc3o2)c1 | -153*
O=C(CCCCl)Oc1ccc2cc(-c3ccc4ccccc4n3)c(=O)oc2c1 | -125*
Cc1cc(/C=c2/sc3nc4ccccc4n3c2=O)c(C)n1-c1ccccn1 | 88
Cc1ccc(C(C)C)c(OCc2ccc(C(=O)N/N=C/c3ccc(O)cc3O)cc2)c1 | 96
COc1ccc2c(=O)c3c(=O)n(-c4ccccc4)c(-c4ccco4)nc3oc2c1 | -96*
O=C(Nc1nnc(-c2ccco2)o1)c1ccc([N+](=O)[O-])s1 | -71*
